# From PubChem BioAssay (Tox21)
# Records with an inconclusive call do not appear. Unmarked numbers belong to inactive results. Calls of active or inactive are those of the source. The call rests on the fitted dose curve; in most records, active means well fitted cell-killing curve with a large enough effect in the repeat runs; inconclusive means weak or mixed curves, or effect the other way; inactive means flat fitted curve, though single readings scatter.
# Assay: cAMP Responsive Elements (CRE) small molecule antagonists, cell-based qHTS assay: qHTS cell viability counter screen (AID 2060913); further: nearly all actives have a fitted effect of over 40% in size
# Settings: CRE-bla HEK293T viability, CellTiter-Glo luminescence, 5 h; series mostly up to 92.4 µM; viability change, negative = cytotoxic: at the top concentration
# Outline: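 Cytotoxicity read in the same wells as the CRE-bla HEK293T antagonist assay: after 3 h compound with 0.25 uM NKH477 final and 2 h beta-lactamase substrate, CellTiter-Glo luminescence measured.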
# On the % scale 0 is the no-effect control and ±100 the full control effect; potency means the concentration at half of the fitted maximal effect.
Structure (SMILES),"viability change, negative = cytotoxic",Potency
CNP(=O)(OC)Oc1ccc(C(C)(C)C)cc1Cl (stereo not given),-8.52%,–
NCC(O)c1ccc(O)cc1 (stereo not given),–,inactive
O=[N+]([O-])O.O=[N+]([O-])O.[Cd],-19%,–
Nc1cc2c3c(c1)C(c1ccccc1)=N[C@@H](NC(=O)c1cccnc1)C(=O)N3CC2,0.895%,–
CC(C)C(=O)OCC(C)(C)C(OC(=O)C(C)C)C(C)C (stereo not given),–,inactive
N#CCBr,3.67%,–
CN1CCN(C(=O)O[C@H]2c3nccnc3C(=O)N2c2ccc(Cl)cn2)CC1,6.3% [at 42.5 µM],–
CCC(C)c1cc([N+](=O)[O-])cc([N+](=O)[O-])c1O (stereo not given),12.9%,–
CCC1COC(Cn2cncn2)(c2ccc(Cl)cc2Cl)O1 (stereo not given),-15%,–
CC(C)(C)OOC(C)(C)C,–,inactive
CC[N+]1(C)CCCC(OC(=O)C(O)(c2ccccc2)c2ccccc2)C1 (stereo not given),1.35% [at 42.5 µM],–
COc1ccc(OC)c(CC(C)N)c1 (stereo not given),-0.525%,–
O=[N+]([O-])c1ccc(Cl)cc1,–,inactive
CCOP(O)OCC,-1.76%,–
C[C@]12CC[C@H]3[C@@H](CC[C@@]45O[C@@H]4C(O)=C(C#N)C[C@]35C)[C@@H]1CC[C@@H]2O,2.74% [at 42.5 µM],–
C=C(C)C(=O)[O][Sn]([CH2]CCC)([CH2]CCC)[CH2]CCC,–,7.7 µM (active)
Clc1nc(Cl)nc(Cl)n1,–,inactive
CCOP(=S)(S)OCC,11.3%,–
FC(F)(F)c1ccc(Cl)cc1,–,inactive
II,-15.9%,–

Structure (SMILES),"viability change, negative = cytotoxic",Potency
O=S(=O)(O)C(F)(F)C(F)(F)C(F)(F)C(F)(F)C(F)(F)C(F)(F)C(F)(F)C(F)(F)F,-4.06%,–
ClCC(Cl)(Cl)Cl,-4.29%,–
CCCCCCCCCCCCCCCl,6.52%,–
CC[N+]1(C)CCCC1,–,inactive
O=C1NCN(c2ccccc2)C12CCN(CC1COc3ccccc3O1)CC2 (stereo not given),-18.9% [at 42.5 µM],–
CCSCc1ccccc1OC(=O)NC,0.273%,–
CCCCN(CCCC)C(=S)[S-].CCCCN(CCCC)C(=S)[S-].[Ni+2],-0.294% [at 42.5 µM],–
CC[N+]1(CC)CCC(OC(=O)C(O)(c2ccccc2)c2ccccc2)C1 (stereo not given),7.3% [at 42.5 µM],–
CC(C)COC(=O)c1ccccc1C(=O)OCC(C)C,–,inactive
CCC(COC(=O)c1cc(OC)c(OC)c(OC)c1)(c1ccccc1)N(C)C (stereo not given),-6.57% [at 42.5 µM],–
CCNc1nc(NC(C)C(C)C)nc(SC)n1 (stereo not given),-2.81%,–
NC(=O)c1cc([N+](=O)[O-])cc([N+](=O)[O-])c1,0.273% [at 42.5 µM],–
COc1ccc2c(C(=O)c3ccc(Cl)cc3)c(C)n(CC(=O)O)c2c1,-5.21% [at 42.5 µM],–
C[C@H]1CCC[C@H](O)CCCCCc2cc(O)cc(O)c2C(=O)O1,-26.1%,–
C[C@@H](N)[C@@H](O)c1ccccc1,-0.0847% [at 42.5 µM],–
NC(=O)CF,8.81%,–
NCc1cccnc1,–,inactive
Cc1ccc([N+](=O)[O-])cc1C,–,inactive
CC(=O)OC(c1ccccc1)C(Cl)(Cl)Cl (stereo not given),2.13%,–
CN(C)C(=S)S,–,inactive

# Assay: cAMP Responsive Elements (CRE) small molecule agonists, cell-based qHTS assay: qHTS cell viability counter screen (AID 2060914); further: nearly all actives have a fitted effect of over 50% in size
# Settings: CRE-bla HEK293T viability, CellTiter-Glo luminescence, 5 h; series mostly up to 92.4 µM; activity change, negative = cytotoxicity: at the top concentration
# Outline: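 Cytotoxicity was measured as ATP luminescence (CellTiter-Glo, 30 min at room temperature) in the same wells as the CRE-bla FRET read-out. HEK293T CRE-bla cells had 3 h compound exposure at 37C/5% CO2.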
Structure (SMILES),"activity change, negative = cytotoxicity",Potency
CNP(=O)(OC)Oc1ccc(C(C)(C)C)cc1Cl (stereo not given),-0.321%,–
NCC(O)c1ccc(O)cc1 (stereo not given),–,inactive
O=[N+]([O-])O.O=[N+]([O-])O.[Cd],-1.55%,–
Nc1cc2c3c(c1)C(c1ccccc1)=N[C@@H](NC(=O)c1cccnc1)C(=O)N3CC2,-4.02%,–
CC(C)C(=O)OCC(C)(C)C(OC(=O)C(C)C)C(C)C (stereo not given),–,inactive
N#CCBr,-0.0498%,–
CN1CCN(C(=O)O[C@H]2c3nccnc3C(=O)N2c2ccc(Cl)cn2)CC1,-19.5% [at 42.5 µM],–
CCC(C)c1cc([N+](=O)[O-])cc([N+](=O)[O-])c1O (stereo not given),3.78%,–
CCC1COC(Cn2cncn2)(c2ccc(Cl)cc2Cl)O1 (stereo not given),-4.48%,–
CC(C)(C)OOC(C)(C)C,–,inactive
CC[N+]1(C)CCCC(OC(=O)C(O)(c2ccccc2)c2ccccc2)C1 (stereo not given),-27.9% [at 42.5 µM],–
COc1ccc(OC)c(CC(C)N)c1 (stereo not given),-2.95%,–
O=[N+]([O-])c1ccc(Cl)cc1,–,inactive
CCOP(O)OCC,-1.71%,–
C[C@]12CC[C@H]3[C@@H](CC[C@@]45O[C@@H]4C(O)=C(C#N)C[C@]35C)[C@@H]1CC[C@@H]2O,0.859% [at 42.5 µM],–
C=C(C)C(=O)[O][Sn]([CH2]CCC)([CH2]CCC)[CH2]CCC,–,4.86 µM (active)
Clc1nc(Cl)nc(Cl)n1,–,inactive
CCOP(=S)(S)OCC,-7.69%,–
FC(F)(F)c1ccc(Cl)cc1,–,inactive
II,-14.7%,–

Structure (SMILES),"activity change, negative = cytotoxicity",Potency
O=S(=O)(O)C(F)(F)C(F)(F)C(F)(F)C(F)(F)C(F)(F)C(F)(F)C(F)(F)C(F)(F)F,–,inactive
ClCC(Cl)(Cl)Cl,1.07%,–
CCCCCCCCCCCCCCCl,6.12%,–
CC[N+]1(C)CCCC1,–,inactive
O=C1NCN(c2ccccc2)C12CCN(CC1COc3ccccc3O1)CC2 (stereo not given),-11.2% [at 42.5 µM],–
CCSCc1ccccc1OC(=O)NC,6.69%,–
CCCCN(CCCC)C(=S)[S-].CCCCN(CCCC)C(=S)[S-].[Ni+2],-5.66% [at 42.5 µM],–
CC[N+]1(CC)CCC(OC(=O)C(O)(c2ccccc2)c2ccccc2)C1 (stereo not given),-0.16% [at 42.5 µM],–
CC(C)COC(=O)c1ccccc1C(=O)OCC(C)C,–,inactive
CCC(COC(=O)c1cc(OC)c(OC)c(OC)c1)(c1ccccc1)N(C)C (stereo not given),-14% [at 42.5 µM],–
CCNc1nc(NC(C)C(C)C)nc(SC)n1 (stereo not given),-3.55%,–
NC(=O)c1cc([N+](=O)[O-])cc([N+](=O)[O-])c1,-3.39% [at 42.5 µM],–
COc1ccc2c(C(=O)c3ccc(Cl)cc3)c(C)n(CC(=O)O)c2c1,0.254% [at 42.5 µM],–
C[C@H]1CCC[C@H](O)CCCCCc2cc(O)cc(O)c2C(=O)O1,-0.423%,–
C[C@@H](N)[C@@H](O)c1ccccc1,1.88% [at 42.5 µM],–
NC(=O)CF,-0.658%,–
NCc1cccnc1,–,inactive
Cc1ccc([N+](=O)[O-])cc1C,–,inactive
CC(=O)OC(c1ccccc1)C(Cl)(Cl)Cl (stereo not given),-1.1%,–
CN(C)C(=S)S,–,inactive
